Screening data: PubChem, several laboratories
Compounds with a hit are over-represented: about 3% of the library has one in this group of screens.
Vc quorum ag = inducers of Vibrio cholerae quorum light production without autoinducers. V. cholerae BH1578 lux reporter, luminescence, 6 h. activation, % at 18.7 µM. actives 0.16% (n = 350,000). AID 588436; in the data active means activation mostly above about 9.7%, no sharp cut-off
FBA Mtb inh = Mtb fructose-bisphosphate aldolase inhibition | P9WQA3 | purified M. tuberculosis FBA, fluorescence read-out | inhibition, % at 1 µM | actives 2.3% (n = 360,000); in the data active means inhibition above about 27%;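 further: 0% = vehicle and 100% = reference inhibitor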
Target sequence (P9WQA3 whole entry, looked up): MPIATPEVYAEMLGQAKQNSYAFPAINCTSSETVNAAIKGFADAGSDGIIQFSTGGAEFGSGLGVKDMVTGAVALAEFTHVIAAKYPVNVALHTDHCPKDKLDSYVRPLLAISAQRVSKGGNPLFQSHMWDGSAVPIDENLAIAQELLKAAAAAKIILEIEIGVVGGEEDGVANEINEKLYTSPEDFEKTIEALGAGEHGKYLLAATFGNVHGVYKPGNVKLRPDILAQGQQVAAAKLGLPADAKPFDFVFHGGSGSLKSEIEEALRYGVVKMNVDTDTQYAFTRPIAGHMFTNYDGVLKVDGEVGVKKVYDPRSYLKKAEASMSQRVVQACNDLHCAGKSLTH
GDH-TPI inh = GDH-TPI coupled enzyme inhibition counter-screen | GDH-TPI coupled enzyme counterscreen, NADH absorbance | actives 1.2% (n = 360,000) | inhibition, % at 4.8 µM | AID 588335; in the data active means inhibition above about 30%;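 further: 0% = DMSO wells and 100% = wells lacking the enzyme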
Mtb BioA inh = blocks M. tuberculosis BioA enzyme activity; purified M. tuberculosis BioA enzyme, plate reader; inhibition, % at 9.99 µM; actives 0.096% (n = 360,000); in the data active means inhibition above about 40%
Starred values were filed as active, the others as inactive; i = inactive; . = not tested or not shown; + = active, no number; ! = not confirmed by another sample.

SMILES | Vc quorum ag | FBA Mtb inh | GDH-TPI inh | Mtb BioA inh
O=C(O)c1ccc(N/N=C/c2ccc(-c3ccc(Cl)cc3Cl)o2)cc1 | 0 | 21 | 28 | .
C[C@H](CO)N1C[C@H](C)[C@H](CN(C)Cc2ccccc2F)Oc2ncc(C#CCN(C)C)cc2C1=O | . | . | . | 0
CCOC(=O)c1cnc2cc(C)ccn2c1=O | i | 124* | 31* | .
COc1cc(OC)c2c(C)c(Cl)c(=O)oc2c1 | i | 124* | 16 | -2
COC(=O)c1cc2c(s1)=NC=NP=2(N1CCOCC1)N1CCOCC1 | -5 | 1 | 31*! | -2
COCCNC(=O)/C(C#N)=C1\N=C(NC(=O)c2ccco2)c2ccccc21 | 0 | 3 | 45* | -1
COc1c2ccoc2nc2c(OC)c(OCC(OC(C)=O)C(C)(C)O)ccc12 (configuration not stated) | 0 | 130* | 17 | 0
CC(C)OC(=O)/C(=C/c1ccc2c(c1)c1ccccc1n2C)NC(=O)c1ccccc1 | -1 | 0 | 34* | -1
Cc1cc(N2CCN(C)CC2)nc2ccc(NC(=O)CCC3CCCC3)cc12 | i | 5 | -4 | -1
COc1cc(/C=C/C(=O)c2ccc3c(c2)OCO3)cc(OC)c1OC | 1 | 0 | 10 | -3
CCNC(=O)C[C@@H]1CC[C@@H]2[C@H](COC[C@@H](O)CN2C(=O)Nc2ccc3c(c2)OCO3)O1 | . | . | . | 3
O=C(Nc1ccc2c(c1)OCO2)N[C@@H]1CC[C@@H](CCNC(=O)C2CCCC2)O[C@H]1CO | . | . | . | -8
O=C(CN1CCOCC1)N[C@H]1CC[C@H](CCNS(=O)(=O)c2ccccc2F)O[C@@H]1CO | . | . | . | 0
O=C(N/N=C/c1ccc(Br)s1)c1c[nH]c2ccccc12 | i | 0 | 40* | .
Cc1cc(C)c(C(O)c2ncc(-c3ccccc3C)[nH]2)c(C)c1 (configuration not stated) | 0 | 0 | 7 | 1
CCN(CC)CCCNC(=O)c1cn(CC)c2cc(N3CCN(C(=O)c4ccco4)CC3)c(F)cc2c1=O | i | 54* | 20 | 5
COc1ccc(C(=O)NCCNc2nc3c(C)cccc3cc2C#N)cc1 | 0 | 20 | 4 | -1
Cn1cnc(S(=O)(=O)N[C@@H]2C=C[C@H](CC(=O)Nc3ccccc3)O[C@@H]2CO)c1 | . | . | . | 0
O=C(CN1C(=O)S/C(=C/c2cccs2)C1=O)N1CCOCC1 | -1 | 0 | 37* | -2
O=C(C[C@H]1C=C[C@@H](NC(=O)NC2CCCC2)[C@@H](CO)O1)NCc1ccc(F)cc1 | . | . | . | -1
Cc1c(Cl)cccc1-c1ccc(/C=N/n2cnnc2)o1 | 27* | 2 | 33* | 0
COc1ccc(C(=O)NCCc2ccc(F)cc2)cc1OC | 0 | -1 | -2 | 8
Cc1ccc(SCC(=O)N(Cc2nc(-c3ccccc3)no2)C(C)C)cc1 | 25* | 5 | -3 | 1
COc1ccc(-c2[nH]c(-c3ccccc3)nc2SCC(=O)NC2CCCC2)cc1 | 0 | 19 | 6 | 9
CC(C)C#Cc1cnc2c(c1)C(=O)N([C@H](C)CO)C[C@@H](C)[C@H](CN(C)Cc1ccccc1F)O2 | . | . | . | -1
SMILES | Vc quorum ag | FBA Mtb inh | GDH-TPI inh | Mtb BioA inh
C[C@H]1CN([C@@H](C)CO)C(=O)Cc2cc(N(C)C)ccc2O[C@@H]1CN(C)S(=O)(=O)c1ccccc1 | . | . | . | -1
Cn1ncc(Cl)c1C(=O)NCc1ccc(Cl)cc1 | 0 | 2 | 4 | .
COC(=O)c1ccc(C(=S)N2CCOCC2)cc1 | 0 | 4 | 11 | -1
COc1ccc(CN(C)C[C@H]2Oc3ccc(NS(=O)(=O)c4cn(C)cn4)cc3C(=O)N([C@H](C)CO)C[C@@H]2C)cc1 | . | . | . | -1
O=C(O)c1cccc(-c2ccc(/C=N/n3cnnc3)o2)c1 | 0 | 19 | 35* | 4
COc1ccc(/C=N/NC(=O)c2[nH]c(C)c(C(=O)N/N=C/c3ccc(OC)cc3)c2C)cc1 | 0 | -3 | 100* | -1
CC(=O)Nc1cc(C(F)(F)F)ccc1N1CCOCC1 | -3 | 0 | 7 | 0
CCc1cc2c(=O)n(-c3ccccc3)c(=S)[nH]c2s1 | i | 2 | 32* | 0
Nc1nonc1-n1nnc(C(=O)N/N=C/c2cccc(O)c2)c1CN1CCCC1 | 31* | 5 | 17 | 2
Cc1noc(C)c1S(=O)(=O)Nc1ccc2c(c1)C(=O)N([C@H](C)CO)C[C@@H](C)[C@H](CN(C)S(=O)(=O)c1ccc(Cl)cc1)OCCCC[C@@H](C)O2 | . | . | . | 0
CCC(C)NC(=O)c1c(N)n(CC2CCCO2)c2nc3ccccc3nc12 (configuration not stated) | 0 | 87* | 1 | 0
CO[C@H]1CN(C)C(=O)c2cc(NC(=O)NC(C)C)ccc2OC[C@H](C)N(CC2CC2)C[C@@H]1C | . | . | . | -3
C/C(=N\N=C(/N)SC1CC(=O)N(c2ccccc2)C1=O)c1cccs1 (configuration not stated) | -1 | 1 | 41* | 2
CC(=O)NC(CC(=O)NCCN1C(=O)S/C(=C\c2ccccc2)C1=O)c1ccccc1 (configuration not stated) | 0 | 1 | 48* | 0
C[C@@H]1CN([C@@H](C)CO)C(=O)c2cc(NC(=O)C3CCCCC3)ccc2O[C@H]1CN(C)S(=O)(=O)c1ccc(F)cc1 | . | . | . | 2
O=S(=O)(c1ccccc1)N(Cc1ccccn1)Cc1ccccn1 | i | -1 | 1 | -2
COc1ccc(-c2cc(C(=O)N3CCCCCC3)c3cc(C)ccc3n2)cc1 | 0 | 153* | 11 | 1
CC(=O)c1ccc(N2CCN(c3ccc(C(N)=O)cc3[N+](=O)[O-])CC2)cc1 | i | -9 | 33* | .
Cc1ccc2cc(C3C(C#N)=C(N)Oc4c3ccc3cccnc43)c(=O)[nH]c2c1 (configuration not stated) | 0 | 4 | 35* | 1
O=C(CSc1nc2ccccc2c(=O)n1Cc1ccco1)NCc1ccccc1 | i | 1 | -1 | -1
O=C(O)C1SCCN1S(=O)(=O)c1ccc(N=NN2CCOCC2)cc1 (configuration not stated) | i | 165* | 18 | .
O=S(=O)(Nc1cccc(S(=O)(=O)N2CCCC2)c1)c1ccccc1F | -3 | 1 | -10 | 0
COCCn1c(SCC(=O)N2CCCC2)nnc1-c1ccoc1C | i | 130* | -8 | 0
CCN1/C(=C2\SC(=S)N(Cc3ccccc3)C2=O)Sc2ccccc21 | 0 | 0 | 9 | .
COc1ccc2oc(C)c(C(N)=O)c2c1 | 0 | 0 | -4 | 0
SMILES | Vc quorum ag | FBA Mtb inh | GDH-TPI inh | Mtb BioA inh
Cc1noc(C)c1NC(=O)NCC[C@H]1CC[C@H](NC(=O)Nc2cccc(F)c2)[C@@H](CO)O1 | . | . | . | 1
O=c1ccc2cc(O[C@@H]3O[C@@H](CO)[C@H](O)[C@@H](O)[C@@H]3O)c(O)cc2o1 | 0 | + | 6 | -2
O=C(NCCc1ccncc1)[C@H]1[C@H](CO)[C@H]2Cn3c(ccc(-c4ccccc4)c3=O)[C@@H]1N2 | . | . | . | 1
COc1ccccc1OCc1nnc(SCC(=O)Nc2nnc(C3CC3)s2)n1C | 0 | 175* | -1 | -2
CCOC(=O)C(=CNc1cc(C(F)(F)F)ccc1N1CCOCC1)C(=O)OCC | 0 | 0 | 32* | -1
C=CCN(CC=C)S(=O)(=O)c1ccc(NC(=S)NC(=O)/C=C/c2ccccc2)cc1 | i | 2 | 31* | -6
COCC(=O)Nc1ccc2c(c1)[C@H]1C[C@H](CC(=O)N3CCOCC3)O[C@@H](CO)[C@H]1O2 | . | . | . | 0
c1ccc(-n2nc3c(ccc4cnnc43)[nH]2)cc1 | -1 | 144* | 27 | -1
